APOBEC3G inh = APOBEC3G DNA deaminase inhibitors, primary screen, biochemical, fluorescence, single-stranded DNA substrate, uHTS; DNA dC->dU-editing enzyme APOBEC-3G (Homo sapiens), Q9HC16; recombinant A3G, ssDNA deamination FAM/TAMRA fluorescence; inhibition, % at 20 µM; actives 0.28% (n = 330,000);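 active = inhibition of at least 40% at 20 µM, with no more than 30% in the related APOBEC3A deaminase screen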
Target sequence (Q9HC16 whole entry, looked up): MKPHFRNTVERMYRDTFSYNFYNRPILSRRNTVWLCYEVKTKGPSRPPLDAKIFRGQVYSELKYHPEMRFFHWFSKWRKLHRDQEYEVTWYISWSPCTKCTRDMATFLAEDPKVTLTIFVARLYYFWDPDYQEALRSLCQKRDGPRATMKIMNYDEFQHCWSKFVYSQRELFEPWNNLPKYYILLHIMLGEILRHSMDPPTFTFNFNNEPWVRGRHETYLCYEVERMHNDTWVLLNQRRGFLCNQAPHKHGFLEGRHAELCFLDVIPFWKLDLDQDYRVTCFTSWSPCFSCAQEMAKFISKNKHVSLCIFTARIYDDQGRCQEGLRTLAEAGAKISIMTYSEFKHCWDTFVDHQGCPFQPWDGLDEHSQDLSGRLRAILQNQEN
APOBEC3A inh = APOBEC3A ssDNA deaminase inhibitors, primary screen, selectivity assay for APOBEC3G inhibitor project, biochemical, FAM/TAMRA oligo cleavage fluorescence; DNA dC->dU-editing enzyme APOBEC-3A (Homo sapiens), P31941; recombinant A3A, FAM/TAMRA ssDNA deamination fluorescence; inhibition, % at 20 µM; actives 0.41% (n = 330,000); AID 493011, 2011;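 active = at least 40% inhibition at 20 µM here, with at most 30% in a related deaminase screen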
Target sequence (P31941 whole entry, looked up): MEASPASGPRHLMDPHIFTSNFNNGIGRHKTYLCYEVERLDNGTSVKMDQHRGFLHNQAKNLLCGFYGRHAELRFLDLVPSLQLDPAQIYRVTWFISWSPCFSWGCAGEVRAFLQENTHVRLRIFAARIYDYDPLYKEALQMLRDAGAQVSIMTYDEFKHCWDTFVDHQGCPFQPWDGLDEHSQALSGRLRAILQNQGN
A1 inh = caspase 3/7 activation in MEF A1-2A-BIM cells, primary screen, A1 inhibitor project, cell-based, luminescence, HTS | Caspase-Glo 3/7 luminescence, 3 h; percent of clofoctol response, vehicle zero | AID 2462, 2010 | actives 0.066% (n = 330,000) | caspase activation, % (test concentration not listed);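 active = over half of replicate activation scores above 10%, or exactly half above 10 with the replicate mean above 10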
MIN6 prolif = inducers of MIN6 beta-cell proliferation, primary screen, ATP luminescence, uHTS; actives 0.29% (n = 330,000); proliferation, % at 10 µM; MIN6 cells proliferation, ATPlite luminescence, 48 h; cells starved in 0.2% serum; 100% = growth in 10% serum;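 active = compounds whose signal lies at least 3.5 SD above the mean of all wells on their plate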
APOBEC3A confirm = APOBEC3A deaminase inhibitors, retest, confirmation, selectivity assay for APOBEC3G inhibitor project, biochemical, single concentration, fluorescence readout; recombinant A3A, ssDNA deaminase UDG fluorescence assay; inhibition, % at 20 µM; shares compounds with APOBEC3A inh; AID 493151, 2011; actives 63% (n = 1,400);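 active = inhibition reaching a set limit, 80% of the first screen's cutoff, at 20 µM in any replicate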
UDG ctr A3A = E. coli UDG inhibitors, confirmation, counter-screen for APOBEC3A inhibitor project, biochemical, single concentration, fluorescence, FAM/TAMRA oligo. shares compounds with APOBEC3A inh. UDG counterscreen, FAM/TAMRA uracil oligo fluorescence. inhibition, % at 20 µM. 1,000 tested, under 10 active. AID 504714, 2011; call rule not given here
Of the large screens only hits and unclear results are named; the others gave an inactive call (follow-up assays come after a bar, where shown). Hits are enriched below; roughly 1.1% of the tested compounds scored in any of these assays.

O=C(COc1ccc([N+](=O)[O-])cc1)N(Cc1cccs1)C1CCS(=O)(=O)C1 (stereo not drawn)	none
COc1ccc2c(c1)CCc1sc(NC(=O)c3ccc(C)cc3)nc1-2	APOBEC3A inh 50 | APOBEC3A confirm inactive
Cc1ccc(S(=O)(=O)NC(=O)C2CCCCC2)cc1	none
O=C1NC2(CCCCC2)NN1c1ccccc1	none
CS/C(N)=N/N=C/c1c(O)ccc2ccccc12	APOBEC3A inh 58 | APOBEC3A confirm inactive
CCc1cc(=O)oc2cc(C)c(CN3CCCCC3)c(O)c12	none (no result: APOBEC3G inh, APOBEC3A inh, MIN6 prolif)
O=C1CCCC/C1=C\Nc1ccc(Cl)cn1	APOBEC3A inh 42 | APOBEC3A confirm inactive
CCCOc1c(Br)cc(C(=O)NCC)cc1OC	none
Cc1ccsc1C(=O)N1CCCC(CO)(Cc2ccccc2)C1 (stereo not drawn)	none
CC1Cc2ccccc2N1c1ncnc(N)c1[N+](=O)[O-] (stereo not drawn)	none
CC(=O)NC(CC(=O)NC1CCCCCC1)c1ccccc1 (stereo not drawn)	APOBEC3A inh 45 | APOBEC3A confirm 32 | UDG ctr A3A inactive
COCC1CCCCN1Cc1cn[nH]c1-c1ccc2cc(OC)ccc2c1 (stereo not drawn)	none
CC(=O)OCCCn1c(C)[n+](C)c2cc(Cl)c(Cl)cc21	APOBEC3A inh 87 | APOBEC3A confirm 73 | UDG ctr A3A inactive
CCc1cc(=O)oc2cc(C)c(CN3CCCC3)c(O)c12	APOBEC3A inh 41 | APOBEC3A confirm 54
CCOc1ccc(CN2CCN(C3CCSCC3)CC2CCO)cc1 (stereo not drawn)	none
O=c1[nH]c(=O)n(CCc2ccc(F)cc2)c(O)c1C=NCc1ccc2c(c1)OCO2	APOBEC3A inh 68 (no result: A1 inh) | APOBEC3A confirm inactive
C[n+]1ccccc1/C=C1\Sc2ccccc2N1CCO	APOBEC3A inh 98 | APOBEC3A confirm 92 | UDG ctr A3A inactive
O=C(CSc1ccc2nnc(-c3ccccn3)n2n1)Nc1cccc(F)c1	none
Cc1ccc(CC(=S)N2CCOCC2)cc1	none
Cc1ccc(CNC(=O)CCNC(=O)c2ccc([N+](=O)[O-])cc2)cc1	APOBEC3A inh 46 | APOBEC3A confirm 41 | UDG ctr A3A inactive
O=C(O)/C(=C\c1ccc(Cl)c([N+](=O)[O-])c1)c1ccc(S(=O)(=O)N2CCCC2)s1	APOBEC3A inh 55 | APOBEC3A confirm 47 | UDG ctr A3A inactive
COc1ccc(C(=O)N/C(=C/c2cccnc2)C(=O)NCc2ccco2)cc1OC	none
CCN(CC)c1nc2cc(OC)ccc2cc1C#N	none
CCOC(=O)CC(NC(=O)CCc1c(C)nc2ncnn2c1C)c1ccc(OC(C)C)cc1 (stereo not drawn)	none
Cc1cc(C)n2c(SCC(=O)Nc3cc(S(=O)(=O)N(C)C)ccc3C)nnc2n1	APOBEC3A inh 40 | APOBEC3A confirm inactive
O=C(O)/C(=C\c1ccc(Cl)c([N+](=O)[O-])c1)c1ccc(S(=O)(=O)N2CCCCC2)s1	none
CC[n+]1c(/C=C/c2ccc(OC)c(OC)c2)ccc2ccccc21	APOBEC3A inh 79 | APOBEC3A confirm 93 | UDG ctr A3A inactive
CCN(CC)c1ccc(/C=C/c2ccc3ccc(OC)cc3[n+]2CC)cc1	APOBEC3A inh 75 | APOBEC3A confirm 84 | UDG ctr A3A inactive
CC(=O)Nc1ccc(C(=O)OCC(=O)Nc2c(F)cccc2F)cc1	none
O=C1N[C@@H](Cc2c[nH]c3ccccc23)COC(=O)[C@@H](Cc2ccc(F)cc2)CC/C=C/C[C@@H]1CC(=O)N(CCO)Cc1ccccc1	none (no result: A1 inh)
CCOC(=O)N1CCC(NC(=O)C2CCCN(C(=O)N3CCOc4ccccc43)C2)CC1 (stereo not drawn)	APOBEC3A inh 54 | APOBEC3A confirm inactive | UDG ctr A3A inactive
O=C(Cn1c2ccc(F)cc2c2nc3n(c(=O)c21)CCS3)NCC1CCCO1 (stereo not drawn)	none
CC[n+]1c(/C=C/c2ccc(OC(C)=O)c(OC)c2)ccc2ccccc21	APOBEC3A inh 53 | APOBEC3A confirm 58
CCn1c(C)[n+](CCOC(C)=O)c2cc(Cl)c(Cl)cc21	APOBEC3A inh 63 | APOBEC3A confirm 78 | UDG ctr A3A inactive
CCN(Cc1ccc(OC)c(F)c1)C(=O)C1CCCO1 (stereo not drawn)	APOBEC3A inh 56 | APOBEC3A confirm 32 | UDG ctr A3A inactive
O=C1CN(C(=O)CSc2nncs2)c2ccccc2N1	APOBEC3A inh 44 | APOBEC3A confirm inactive | UDG ctr A3A inactive
COc1ccccc1NC(=O)CN(c1ccccc1C)S(C)(=O)=O	none
Cc1cc(/C=C(/C#N)c2nc3ccccc3[nH]2)c(C)n1-c1cc(C(=O)O)cc(C(=O)O)c1	APOBEC3A inh 49 (no result: A1 inh) | APOBEC3A confirm 41 | UDG ctr A3A inactive
Cc1ccc2c(c1)S/C(=C\c1cccc[n+]1C)N2CCO	APOBEC3A inh 58 | APOBEC3A confirm 89 | UDG ctr A3A inactive
CCC(C)C(NC(N)=O)C(=O)Nc1ccc(C)c(Cl)c1 (stereo not drawn)	APOBEC3A inh 56 | APOBEC3A confirm inactive
COc1ccc(NS(=O)(=O)c2cccc(C(=O)NNC(=O)CNC(=O)c3ccccc3)c2)cc1	none
N#Cc1ccc(CN2CCN(CC(=O)NCCc3ccc(Cl)cc3Cl)CC2)cc1	none
O=C(CSc1ccccn1)N1CCc2ccccc21	APOBEC3A inh 66 | APOBEC3A confirm inactive
CCCc1nc2ccccc2c(C(=O)N(CC)CC(=O)NCc2cccs2)c1CC	APOBEC3A inh 50 (no result: A1 inh) | APOBEC3A confirm inactive
Cc1ccc(C(=O)NNC(=O)c2ccccc2)cc1S(=O)(=O)N1CCCCC1	none
CCCN(CC(=O)Nc1ccc(F)c(F)c1F)C(=O)C1=COCCO1	APOBEC3A inh 51 | APOBEC3A confirm inactive
COc1ccc2oc(C)c(C(=O)c3ccc([N+](=O)[O-])cc3)c2c1	none
C=CCNC(=O)Cn1nc(-c2ccccc2)ccc1=O	APOBEC3A inh 61 | APOBEC3A confirm inactive
